Test results as given in the supplement of paper PMC6555819.

Tests used:
Experiment in all cases: PBM binding z-score (relative to random genomic background probes); higher = stronger binding; sequences stand for … in GC…GCGATTGACAGCGTAGAATGAAGG
[1] = system: RARb homodimer (NR concentration 270 nM)
Method in brief: (§1)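 Binding z-scores take random background probes as their reference. They come from custom Agilent 4×180K protein-binding microarrays incubated 1 h with ligand-free nuclear receptor dimers, with antibodies against each partner (one per run) detecting binding. Scanned fluorescence was regression-normalized.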

[2] = system: RARg:RXRa (NR concentration 270 nM, RXRa partner concentration 90 nM)
Method in brief: as §1

[3] = system: RARg homodimer (NR concentration 270 nM)
Method in brief: as §1

[4] = system: RXRa DBDmut IVT, anti-RXR (DBD mutation: RXRa K156A/R161A, NR concentration 90 nM)
Method in brief: as §1

[5] = system: RXRa homodimer (NR concentration 180 nM)
Method in brief: as §1

[6] = system: THRa:RXRa (NR concentration 90 nM, RXRa partner concentration 90 nM)
Method in brief: as §1

[7] = system: THRa homodimer (NR concentration 90 nM)
Method in brief: as §1

[8] = system: VDR homodimer (NR concentration 270 nM)
Method in brief: as §1

Sequence | PBM binding z-score [1] | PBM binding z-score [2] | PBM binding z-score [3] | PBM binding z-score [4] | PBM binding z-score [5] | PBM binding z-score [6] | PBM binding z-score [7] | PBM binding z-score [8]
CTATGTAGGTTAAGGGGGTCCTTCAGTTTGAAAG | 1.5 | 1.79 | 1.26 | 0.924 | 1.49 | 2.17 | 0.899 | 1.49
CCTTACGGGTCGCTGACAGGTTATAGCATTTGGA | 1.02 | 2.45 | 1.01 | 0.55 | 1.78 | 0.913 | -0.259 | 0.138
ATATGTAGGTTAGGGTCATTCCGAAAGTAGGGAA | 3.13 | 3.89 | 2.85 | 2.61 | 5.22 | 4.18 | 3.01 | 3.59
CTATGTAGGTGAAGGGGGTCATTCAGTTTGAAAG | 3.79 | 4.75 | 3.55 | 2.11 | 5.63 | 3.88 | 1.67 | 5.55
CGAACTCGGTCAAAGGACAGTGAAAGGCGACGTA | 1.9 | 2.15 | 2.76 | 0.447 | 0.907 | 0.713 | -0.276 | -0.121
CTCTGTAGGTTAAGGGGGTCATTCAGTTTGAAAG | 3.87 | 5.32 | 4.07 | 2.52 | 5.91 | 3.86 | 2.34 | 5.47
TAGCCTAGGTCACGGGCCAGTATACCACGCGAAC | 3.83 | 5.12 | 5.43 | 0.27 | 4.73 | 3.83 | 1.84 | 0.425
TCATATAGGTAATAGGTGAAAGTCGGTGTGGTAA | 0.632 | 0.482 | 0.284 | 1.59 | 1.53 | 0.534 | 0.384 | 0.435
CCGACGGGGGCAAGGTTACCATAACGCACAGCCA | 2.54 | 3.79 | 3.51 | 2.32 | 3.35 | 3.09 | 1.26 | 1.78
ATATGTAGGTTAGGGTCATTCAGAAAGTAGGGAA | 3.49 | 4.11 | 3.21 | 2.68 | 5.53 | 3.97 | 3.55 | 4.01
TCGAGTAGGTTACGCGGGCATTCAGGGATGAAGA | 0.619 | 0.799 | 0.653 | -0.0929 | 0.864 | 0.97 | -0.444 | -0.617
TCAGATAGGTAAAGGTGAAAGTCGAACGATATGA | 1.76 | 1.57 | 1.27 | 0.734 | 2.33 | 1.33 | -0.218 | -0.344
AATTCAGGGTCACTAGGCCAGAGTAGGTACGAAT | 3.83 | 6.06 | 5.56 | 3.39 | 6.68 | 4 | 1.78 | 2.97
CGAACTATGTCACCAGGACAGTGAAGAGGTTGGA | 0.797 | 0.591 | 0.719 | -0.0649 | 0.602 | 1.66 | 0.878 | 0.455
ATATGTAGGTTATGGTCATTCAGAAAGTAGGGAA | 1.22 | 1.16 | 1.22 | 0.958 | 1.32 | 1.05 | 0.5 | 0.656
CGATCTAGGTCACCAGGACAGTGAAGAGGTTGGA | 3.47 | 4.36 | 5.15 | 1.35 | 3.32 | 3.44 | 2.13 | 0.435
CGAACTAGGTCACCAGGACAGTGATGAGGTTGGA | 3.53 | 4.4 | 5.41 | 1.28 | 3.45 | 3.42 | 2.08 | 1.13
TCGGGTAGGTTACGGGGGCATTCAGGGATGAAGA | 3.18 | 4.23 | 4.1 | 3.04 | 3.43 | 4.32 | 3.14 | 4.85
TCGAGGAGGTTACGGGGGCATTCAGGGATGAAGA | 2.61 | 4.51 | 3.37 | 2.51 | 4.12 | 4.31 | 1.88 | 3.86

Sequence | PBM binding z-score [1] | PBM binding z-score [2] | PBM binding z-score [3] | PBM binding z-score [4] | PBM binding z-score [5] | PBM binding z-score [6] | PBM binding z-score [7] | PBM binding z-score [8]
ATCTGTAGGTTATCGGGTCATTCAGTTTGCGCAT | 3.19 | 3.59 | 2.78 | 1.68 | 3.48 | 3.36 | 3.04 | 3.95
CCGAGTAGGTTACGGGGGGGCATTCAGTGCGAAT | 3.09 | 4.41 | 4.19 | 2.7 | 2.73 | 4.4 | 3.04 | 4.76
ACTAGTTGTTCAGCTGAGGTCACACACAATTCGG | 4.34 | 3.72 | 3.35 | 1.54 | 4.16 | 4.65 | 5.2 | 2.84
ACTTACGGGTCAACGACGTTATAGCACGCGTATA | 2.87 | 5.07 | 4.51 | 1.59 | 5.19 | 2.68 | 0.369 | 0.841
GATACAGGGTCATCTAGAGGCCAGAGTATGGAAA | 3.71 | 7.56 | 5.37 | 3.39 | 6.6 | 3.76 | 0.837 | 2.85
CGAACTAGGTCAAAGGACCGTGAAAGGCGACGTA | 2.22 | 3.5 | 4.44 | 1.42 | 2.86 | 2.23 | 0.043 | 0.238
CCGAGTAGGATACGAGGGGGCATTCAGTGCGAAT | 1.17 | 1.37 | 0.779 | 0.527 | 0.919 | 1.97 | -0.158 | 2.57
TCGAGTACGTTACGGGGGCATTCAGGGATGAAGA | 1.42 | 1.46 | 0.926 | 3.21 | 1.25 | 3.59 | 0.925 | 4.32
CACACTAGGTCAAGAGGTCAAAGTCCGCTTCCCG | 5.71 | 8.04 | 7.49 | 3.09 | 8.05 | 4.5 | 3.03 | 4.78
ATGTGTAGGTTACATCCGGGTCATTCAGGCTATG | 3.32 | 3.75 | 2.19 | 0.811 | 2.95 | 3.94 | 2.75 | 3.1
TCTAGTTGGTCAAAGGTCTCACACTCGAAATGCG | 1.83 | 1.78 | 1.17 | 1.14 | 1.98 | 0.831 | 0.738 | 0.545
ATATGTTGGTTAGGGTCATTCAGAAAGTAGGGAA | 3.19 | 3.79 | 2.71 | 2.64 | 5.05 | 4.08 | 3.71 | 4.01
CGTCGGAGGACAACAGGAGGTCAGAGCTGCCAGA | 3.63 | 3.83 | 3.69 | 0.531 | 2.26 | 2.98 | 1.12 | 1.79
ATATGTAGGTTACATCGGGGTCATTCAGGCTATG | 4.16 | 5.65 | 3.14 | 2.56 | 6.42 | 4.32 | 3.16 | 6.17
GCATACGGGTCAAAGGTTATAGCATGAATAGAAT | 3.26 | 6.95 | 4.87 | 2.46 | 9.53 | 3.81 | -0.445 | 1.56
ATATGTAGGTCATCGGGTCATTCAGTTTGCGCAT | 4.63 | 6.21 | 5.6 | 2.92 | 6.72 | 4.16 | 3 | 5.1
ATCGGAAGGTCGAGGTGAGTATAGAGAAAGGGAA | 2.14 | 2.38 | 2.75 | 0.14 | 2.25 | 2.28 | 0.964 | 0.543
TAGCCAAGGTCAGATCGGGCCAGTATACGCTATA | 3.41 | 4.59 | 5.1 | 1.75 | 3.58 | 4.32 | 1.09 | 1.11
CGTCCAAGGTCAATTCTAGGTCAGTGAAAGCATT | 5.03 | 7.43 | 6.42 | 3.52 | 4.75 | 4.64 | 3.17 | 2.76

Sequence | PBM binding z-score [1] | PBM binding z-score [2] | PBM binding z-score [3] | PBM binding z-score [4] | PBM binding z-score [5] | PBM binding z-score [6] | PBM binding z-score [7] | PBM binding z-score [8]
CGTCCAAGGTCAACGCTAGGTCAGTGAAAGCATT | 5.38 | 7.88 | 7.21 | 3.69 | 6.38 | 4.61 | 3.53 | 2.6
CAAACTAGGTCACCAGGACAGTGAAGAGGTTGGA | 3.44 | 4.56 | 5.51 | 1.54 | 3.75 | 3.77 | 2 | 1.03
AGTCAAAGTTCATCAAGGTAACGTAAGATATGCT | 3.86 | 5.57 | 5.96 | 4.57 | 4.81 | 3.8 | 1.23 | 4.97
CGTACTAGGTCAAAGGACAGTGAAAGGCGACGTA | 2.87 | 4.02 | 4.76 | 1.91 | 3.01 | 2.51 | 0.4 | 0.647
TCGAGTAGGTTACGGGGGCATTCATGGATGAAGA | 2.23 | 3.37 | 2.71 | 1.74 | 2.93 | 2.63 | 1.13 | 3.57
AATACAGGGTCGCTAGGCCAGAGTAGGTACGAAT | 0.921 | 1.37 | 1.37 | 0.47 | 1.52 | 1.09 | 0.0627 | 0.727
CCTTACAGGTCAAGGTTATAGCACGGGTGGTACG | 3.78 | 5.27 | 5.53 | 1.83 | 4.72 | 3.18 | 1.33 | 1.73
TCGAGTAGGTTACGGGGGCATACAGGGATGAAGA | 2.05 | 3.68 | 2.84 | 1.44 | 3.07 | 3.53 | 1.18 | 2.83
TCGAGTAGGTTGCGGGGGCATTCAGGGATGAAGA | 1.73 | 2.24 | 1.59 | 1.94 | 1.5 | 3.75 | 2.35 | 3.45
TCGAGTAGGTTACGGGGGCATTCTGGGATGAAGA | 2.05 | 3.25 | 2.19 | 1.74 | 2.52 | 3.32 | 1.3 | 3.52
CGAACTATGTCAAAGGACAGTGAAAGGCGACGTA | 1.14 | 1.08 | 1.39 | -0.18 | 0.00503 | 0.122 | -0.538 | -0.0132
AGTCAAAGTTCAGGACGAGGTAATGTAAAGCACG | 3.05 | 4.89 | 4.72 | 3.05 | 3.37 | 3.5 | 1.44 | 2.1
CTACGTAGGTTAAGGGGGTCATTCAGTTTGAAAG | 3.61 | 5.6 | 4.1 | 1.87 | 6.27 | 3.9 | 1.23 | 6.07
CCAGAAAGGTGAAAGGTAACTCAGTCTGGTACGC | 1.92 | 3.17 | 2.13 | 0.365 | 4.27 | 1.94 | 0.107 | 0.0179
GCTCGGGGGACAAGGTCAGAGCTTTGTCCGTAGA | 3.12 | 4.71 | 4.55 | 1.43 | 3.63 | 3.48 | 1.91 | 1.47
CGAACTGGGTCACCAGGACAGTGAAGAGGTTGGA | 2.84 | 4.16 | 4.22 | 0.542 | 3.41 | 2.91 | 0.811 | 0.0235
ATATGTAGGTTAGGGTCATGCAGAAAGTAGGGAA | 3.55 | 4.44 | 3.61 | 2.02 | 5.67 | 4.25 | 3.53 | 2.78
CGAACTAGGTCAAAGCACAGTGAAAGGCGACGTA | 2.34 | 3.89 | 4.07 | 1.58 | 2.66 | 2.37 | 0.0185 | 0.261
ATCTCTAGGTGAAAGTTCAGTGAATCCCGAGGAT | 2.67 | 2.88 | 2.27 | 0.779 | 2.74 | 2.19 | 0.227 | 1.33
